Source: PubChem
This excerpt belongs to a sample that is enriched for hits.
APE1 inh: APE1 (human) endonuclease inhibition; P27695; recombinant APE1, TAMRA/BHQ-2 abasic DNA cleavage fluorescence; Potency, µM (series often up to 65.8 µM), for the others: top-dose activity change, negative = inhibition, usual class: inhibitors; 0.35% of 350,000 active;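 further: plate controls were vehicle for no effect and reference inhibitor for full effect; nearly all actives have a fitted effect of over 55% in size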
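Endonuclease cleavage of a quenched abasic-site DNA duplex (50 nM) by APE1 (0.75 nM) was tracked by TAMRA dequenching. Compounds were preincubated with enzyme 15 min at room temperature; data normalized to buffer-only and DMSO wells plus NSC13755 control.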
RECQ1 inh: RECQ1 (human) helicase inhibition; P46063; RECQ1 DNA unwinding, red fluorescence kinetic read; Potency, µM (series often up to 57.3 µM), inactives show at the highest dose activity, negative = inhibition, most hits filed as inhibitors; 0.54% of 240,000 active; AID 2549;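 further: plate controls were vehicle for no effect and no enzyme for full effect; nearly all actives have a fitted effect of over 30% in size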
Target sequence (P46063 whole entry, looked up): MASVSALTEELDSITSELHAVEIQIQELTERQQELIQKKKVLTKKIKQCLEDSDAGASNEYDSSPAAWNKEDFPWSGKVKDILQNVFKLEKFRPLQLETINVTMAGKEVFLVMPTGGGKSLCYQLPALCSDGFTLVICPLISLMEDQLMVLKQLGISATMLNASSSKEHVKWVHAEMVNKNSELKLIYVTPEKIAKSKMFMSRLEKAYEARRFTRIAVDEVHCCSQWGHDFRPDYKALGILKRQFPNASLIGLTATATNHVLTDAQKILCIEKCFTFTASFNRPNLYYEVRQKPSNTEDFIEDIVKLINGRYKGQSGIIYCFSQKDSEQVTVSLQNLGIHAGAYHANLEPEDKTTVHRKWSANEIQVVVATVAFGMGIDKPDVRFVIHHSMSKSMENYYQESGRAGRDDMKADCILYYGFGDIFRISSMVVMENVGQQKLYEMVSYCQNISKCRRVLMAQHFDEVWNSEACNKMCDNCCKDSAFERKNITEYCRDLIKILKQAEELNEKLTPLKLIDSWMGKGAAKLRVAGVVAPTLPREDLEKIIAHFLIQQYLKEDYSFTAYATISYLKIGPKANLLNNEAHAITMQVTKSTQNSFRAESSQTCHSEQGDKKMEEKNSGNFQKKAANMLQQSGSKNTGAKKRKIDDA
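RECQ1T1 50 nM; forked duplex (20 bp + 30-nt ss tails) 200 nM, ATP 2 mM final; pH 8.0, 2 mM MgCl2, 2.5 ug/ml poly(dI-dC); 15 min compound preincubation; discontinuous kinetic read over 2 h at RT.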
JMJD2E inh: blocks human JMJD2E demethylase activity; Potency, µM (titrated, usually from 57.1 µM), for inactives: top-dose activity change, negative = inhibition, usual class: inhibitors; JMJD2E catalytic domain, FDH-coupled NADH fluorescence (FDH is formaldehyde dehydrogenase); 1.6% of 230,000 active; AID 2147; B2RXH2; active means well fitted inhibition curve with a large enough effect, not every such curve was filed as active; inconclusive means small, poorly fitted or top-dose-only effect, or another doubt; inactive means no such curve, though single readings can be large or run the other way;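 further: 0% = wells with enzyme and -100% = buffer wells without enzyme; nearly all actives have a fitted effect of over 50% in size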
BLM helicase inh: inhibitors of human Bloom syndrome helicase BLM; recombinant BLM DNA unwinding, fluorescence dequenching; Potency, µM (titrated, usually from 56.1 µM), for the others: at the highest dose activity change, negative = inhibition, most hits filed as inhibitors; AID 2528; 0.2% of 350,000 active;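 further: plate controls were vehicle for no effect and no enzyme for full effect; nearly all actives have a fitted effect of over 35% in size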
L3MBTL1 block: L3MBTL1 (human) inhibition. 0.66% of 230,000 active. Potency, µM (highest dose often 57.1 µM), for the others: at the highest dose activity, negative = inhibition, most hits filed as inhibitors. AlphaScreen L3MBTL1–H3K9me1 peptide binding. AID 485360; further: nearly all actives have a fitted effect of over 60% in size
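L3MBTL1 (50 nM) pre-complexed 30 min with biotinylated H3(1-15)K9me1 peptide (75 nM), then compounds added for 30 min at room temperature; AlphaScreen streptavidin donor/nickel chelate acceptor beads (10 ug/mL final) read after 30 min dark incubation.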
Starred values were filed as active, the others as inactive; i = inactive; ? = inconclusive; . = no result given; ! = repeats disagree; [ ] = remark or other dose. Unless noted, the call rests on the fitted dose curve; in most records, active means well fitted curve in the direction sought with a large enough effect; inconclusive means small, poorly fitted or top-dose-only effect, or another doubt; inactive means no such curve, though single readings can be large; an effect the other way counts as inactive or inconclusive. Unless noted, on the % scale 0 is the no-effect control and ±100 the full control effect; potency means the concentration at half of the fitted maximal effect.

SMILES | APE1 inh | RECQ1 inh | JMJD2E inh | BLM helicase inh | L3MBTL1 block
CCC1(C)OC(c2ccccc2)=C/C(=C/C=C2C(=O)NC(=O)NC2=O)O1 (stereo not drawn) | 5% | 8.9µM* | 9% | -23% | ?
C[C@@H](N)[C@@H](O)c1ccccc1 | 5%[21 µM] | . | . | . | .
Cn1c(O)c(C(=Nc2ccccc2)SCc2ccccc2Cl)c(=O)n(C)c1=O | 14% | -27% | ? | -5% | .
CCN1CCN(C(=O)Cc2ccccc2OC)CC1 | 1% | 16% | -6% | -5% | -17%
Cc1ccc(-n2c(C)nc3cc(Cl)ccc3c2=O)nc1 | 3% | . | . | 3% | .
O=[N+]([O-])c1ccc2c3c(cccc13)CC2 | -5% | -21% | . | . | .
O=C(Nc1ccc2ccccc2c1)c1nn(C23CC4CC(CC(C4)C2)C3)cc1Br | 4.5µM* | -8% | -4% | 1% | -8%
C/C(=N\NC(=O)c1ccccc1)c1c(O)n(Cc2ccccc2)c(=O)[nH]c1=O | -6% | -6% | 25µM* | 7% | .
c1ccc2c(c1)CCNC2 | 2% | 2% | . | . | .
O=C(N/N=C/c1c(O)n(Cc2ccc(F)cc2)c(=O)[nH]c1=O)c1ccccc1O | -6% | -9% | 25µM* | -1% | 6%
O=C(N/N=C/c1c(O)n(CCc2ccccc2)c(=O)[nH]c1=O)c1ccncc1 | 3% | -6% | 28µM* | -5% | -18%
O=C1NC(=O)N(CCC2=CCCCC2)C(=O)/C1=C\c1cccs1 | -6% | 16% | 1% | -15% | ?
CC1=C[C@@H]2c3cccc4[nH]cc(c34)C[C@H]2N(C)C1 | ? | -20% | . | -1% | .
CC1=C(C(=O)O)N2C(=O)C(NC(=O)Cc3ccccc3)C2SC1 (stereo not drawn) | 5% | -5% | 0% | 0% | .
CC(CO)(CO)N=Cc1c(O)n(-c2cccc3ccccc23)c(=O)[nH]c1=O | -2% | 10% | -2% | 0% | .
C=CCn1c(O)c(/C=C2/C=CC=N2)c(=O)[nH]c1=O | -3% | 11µM* | -1% | 0% | 3%
Nc1ncnc2c1nc(Sc1ccc(Cl)cc1)n2[C@@H]1O[C@@H]2COP(O)(=S)O[C@H]2[C@H]1O (stereo partly drawn) | ? | -14% | . | -2% | .
O=[N+]([O-])c1cc(S(=O)(=O)c2ccc(O)c([N+](=O)[O-])c2)ccc1O | ? | -15% | -1% | 40% | 10µM*
O=c1c2ccccc2nc(/C=C/c2ccc(O)cc2)n1-c1cccc(O)c1 | ? | -13% | ? | 25µM* | ?
O=C1NC(=S)N(c2ccccc2)C(=O)/C1=C/c1ccco1 | 17µM* | . | . | 22µM* | 0%[2.29 µM]
N#CC(C#N)=Cc1cc(O)c(O)c(O)c1 | ? | 8% | 2µM* | . | .
Cc1cccc(N2C(=O)NC(=O)/C(=C\c3cnc(-c4ccccc4)nc3)C2=O)c1 | 6% | 1% | -6% | -3% | 23%
CN1C(=O)C(=Cc2ccc(N3CCOCC3)c([N+](=O)[O-])c2)C(=O)N(C)C1=O | -1% | 20% | ? | 1% | -1%
COc1ccc(-n2c(/C=C/c3ccc(O)c(OC)c3)nc3ccccc3c2=O)cc1 | -6% | . | . | -5% | 7%
CC(C)c1cccc(O)c(=O)c1 | -2% | 25% | 7.9µM* | 2% | -1%
SMILES | APE1 inh | RECQ1 inh | JMJD2E inh | BLM helicase inh | L3MBTL1 block
C[Se]C[C@H](N)C(=O)O | -6% | -3% | 18µM* | . | .
CC(C)c1ccc(N2C(=O)NC(=O)/C(=C\c3cnc(-c4ccccc4)nc3)C2=O)cc1 | 6% | i | 20µM* | 1% | -3%
CN1CC[C@]2(C)c3cc(O)ccc3N(C)[C@@H]12 | -1%[21 µM] | i | 2.2µM* | -11%[21.4 µM] | .
Cc1cc(C)cc(-n2c(C)cc(/C=C3\C(=O)NC(=O)N(C)C3=O)c2C)c1 | 4% | -8% | 1% | -10% | -6%
Cl.Cl.Cl.Cl.Cl.Cl.N.N.N.N.NNNNN.NNNNN.O.O.[Ru].[Ru].[Ru] | -3% | 13µM* | 32µM* | 25µM* | .
O=C1NC(=O)N(Cc2ccccc2)C(=O)/C1=C/C=C/c1ccco1 | ? | 11µM* | -15% | -30% | 28µM*
CCOc1cc2c(cc1OCC)-n1cccc1C(c1cccc(F)c1)NC2 (stereo not drawn) | -23% | . | . | -8% | .
CCOc1ccc(-n2c(O)c(N=Nc3c(C)n(C)n(-c4ccccc4)c3=O)c(=O)[nH]c2=O)cc1 | 2% | -8% | 7.9µM* | -1% | 25µM*
COc1ccc2c(c1)[nH]c1c(C)nccc12 | 7.9µM*! | 3% | ? | 91% | 9%
FC(F)=C(F)CCSc1ncn[nH]1 | -3% | i | 4.5µM* | -2% | -2%
c1ccc2c(c1)c1cc[n+]2CCCCC[n+]2ccc(c3ccccc32)NCCCCCN1 | 1% | 35% | . | 104% | .
CCOc1cc(C=O)ccc1O | 17% | -4% | . | . | -3%
CCn1c(C)[n+](CC)c2ccc(S(=O)(=O)NC)cc21 | -2% | 13% | 7.9µM* | -2% | 0%
Cc1cc(C=C2C(=O)N(C)C(=S)N(C)C2=O)c(C)n1-c1ccncc1 | -4% | 25µM* | 0% | -9% | -22%
COc1cc(OC)c(OC)cc1/C=C1/C(=O)NC(=O)N(Cc2ccccc2)C1=O | -4% | -6% | ? | -3% | 1%
C/C1=C\[C@@H](C)C/C=C/[C@H]2[C@@H]3O[C@]3(C)[C@@H](C)[C@H]3[C@H](Cc4c[nH]c5ccccc45)NC(=O)[C@]32C(=O)/C=C/C(=O)[C@@H]1O | 16µM* | i | -1% | -15% | ?
C/C(=N\Nc1cccc2ccccc12)c1c(O)n(Cc2ccccc2)c(=O)[nH]c1=O | -3% | -26% | ? | -9% | -10%
Clc1ccc(Cl)c(Cl)c1 | -1% | -7% | . | . | .
CN1C[C@@H](NS(=O)(=O)N(C)C)C[C@@H]2c3cccc4c3c(cn4C)C[C@H]21 | -4% | i | . | 2% | .
COc1ccc(-n2c(-c3ccc(C)cc3)nc3ccccc3c2=O)cc1 | ? | 5% | -5% | -5% | -18%
COc1ccc(NC(=O)N2CCCC3(CCN(C(=O)Oc4ccccc4)CC3)C2)cc1 | 1% | -10% | . | -1% | .
Oc1cc2c(cc1O)[C@H]1c3ccccc3CN[C@H]1CC2 | 2% | -1% | 25µM* | -2% | .
C[C@]12CC[C@H]3[C@@H](CCC4=CC(=O)CC[C@@]43O)[C@@H]1CCC2=O | 8% | . | . | 1% | .
C[C@H]1OC[C@@H](C[N+](C)(C)C)O1 | -3% | -2% | 25µM*! | -1% | 8%
COc1ccc(Cn2c(O)c(/C=N/NC(=O)c3ccccc3)c(=O)[nH]c2=O)cc1 | 6% | 1% | 3% | -3% | -1%
